The panel holds about 83,000 compounds, 20% with a hit somewhere; the sample as a whole holds those more often.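 Each cell line was grown in a 96-well plate and treated with one concentration of compound for 48 hours. Values below 10 were considered active.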 Values without a mark were called inactive. The source made the active and inactive calls.

The test deals with HL-60(TB) leukemia. As to the kind of experiment: NCI-60 one-dose screen, 48 h (100 = growth as untreated, 0 = no growth, -100 = all killed). The conditions noted are these: 10 µM unless noted.
With `CCCCSc1ccc2nc(-c3ccc(OCCCN=C(N)N)cc3)cn2c1`, the growth was 41.1%.
With `N#C/C(C(=O)c1ccccc1)=C1/C(=O)Nc2ccccc21`, the growth is 106%.
The figure for `CNC(=O)NCC1OC(n2cnc3c(NC(=O)Nc4ccccc4)ncnc32)C2OC(C)(C)OC12` (stereo not given) is 83.9%; for `O=[N+]([O-])c1ccc(Oc2cccc3c(Oc4ccc([N+](=O)[O-])cc4[N+](=O)[O-])cccc23)c([N+](=O)[O-])c1` it is 99.9%.
For `O=C(NC1CCN(Cc2ccccc2)CC1)c1cc(C(=O)NC2CCN(Cc3ccccc3)CC2)cc(C(=O)NC2CCN(Cc3ccccc3)CC2)c1` the value was 64.3%.
Turning to `C[C@@H](Oc1cc(-c2cnn(C3CC4(CCCNC4)C3)c2)cnc1N)c1c(Cl)ccc(F)c1Cl` (stereo not given in full), the growth is -41% (active).
With `O=C(c1ccccc1)c1ccccc1-c1ccccc1`, the growth was -4.58% (active).
For `c1coc2occoc=2o1` the value was 102%.
For `COc1cc2c(c(OC)c1OC)C(=O)CC(c1cccc(C(=O)Nc3ccc(Br)cc3)c1)O2` (stereo not given), the growth is 13.8%.
For `COCC[C@H]1CCC/C=C/[C@@H]2C[C@H](O)C[C@H]2[C@H](O)/C=C/C(=O)O1` the value was 3.25% (active); for `Oc1c(Cl)cc(Cl)c2ccc(CN3CCNCC3)nc12`, 44.1%.
For `C#CCOc1ccc2ncnc(Nc3ccc(NC(=O)C=C)cc3)c2c1` the value was -52.5% (active); for `[2H]c1nc(Nc2ncc(F)c(-c3cc(F)c4nc(C)n(C(C)C)c4c3)n2)c([2H])c([2H])c1CN1CCN(CC)CC1`, 24.6%.
The figure for `COc1cnc2c(c1)C(=O)c1c-2n(CCCNC2=NCCS2)c(=O)c2cc(F)ccc12` is -45.5% (active); for `CCN(CC)c1ccc2cc(C(Nc3ccc(Cl)cc3)c3nnnn3C(C)(C)C)c(=O)oc2c1` (stereo not given) it is 96%; for `O=C(Nc1cccc(-n2cc(-c3ccncc3)c(-c3ccc(O)c(Cl)c3)n2)c1)c1cccc(C(F)(F)F)c1` it is 13.3%.
Regarding `CCn1cc(/C=C2\Oc3cc(OCC#N)ccc3C2=O)c2cc(OC)ccc21`, the growth was -31% (active).
With `COc1ncnc2c1ncn2C/C(Br)=C(\Br)CCl`, the growth is 47.1%.
The figure for `Oc1ccc(Br)cc1Sc1cc(Br)ccc1O` is 27.9%; for `CC(C)OC(C(=O)O)c1ccccc1` (stereo not given) it is 129%.
`O=C(Nc1ncc(Cc2ccccc2)s1)c1ccc2c(c1)OCCCO2`: the growth was 11.8%.
The figure for `CCN(CC)S(=O)(=O)c1ccc(O)c(NC(=O)c2[nH]c(C)c(C(C)=O)c2CCc2ccc(Cl)cc2)c1` is 39.6%; for `CC12CCC(CC1)C(C)(C)O2` it is 103%; for `C1CN(CC2CCC(CN3CCOCC3)O2)CCO1` (stereo not given) it is 87%.
For `Oc1ccc(/C=N/Nc2nc3ccccc3s2)c(O)c1` the value was 0.859% (active); for `O=C1NC(=O)C(Cc2ccccc2)(Cc2ccccc2)N1`, 122%.
The figure for `COc1cc(OC)c2c(=O)c(O)c(-c3ccccc3)oc2c1` is 53.4%; for `Cc1ccc(NC(=O)CCl)cc1Cl` it is 106%; for `COc1ccc(C2Nc3ccccc3-n3cccc32)cc1` (stereo not given) it is 113%.
As for `O=C(Nc1ccc(F)cc1)ON=C1CCCCC1`, the growth is 86.8% [100 µM].
The figure for `NC(=O)c1noc(C(=O)c2ccccc2)c1N` is 93.7%; for `Cn1c(COC(=O)NCCn2ccnc2)nc2c(N3CCOCC3)nc(-c3ccccc3)nc21` it is -37.5% (active).
For `Cn1ncc(CC(=O)O)c1-n1nnc2cc(Cl)ccc2c1=O` the value was 97.2%; for `O=C(/C=C/c1ccccn1)c1ccccc1`, 1.48% (active).
With `Cc1[nH]c(C(=O)Nc2ccc(C(N)=O)cc2OC(C)C)c(Cl)c1Cl`, the growth is 97.1%.
As to `C=C1C(=O)O[C@@H]2[C@H]3[C@H](COC(C)=O)[C@@H](OC(C)=O)C[C@H]3C(=C)[C@@H](O)C[C@@H]12`, the growth is 78.9%.
The figure for `O=[N+]([O-])c1ccc(NCSc2ccc(Cl)cc2)cc1` is 83.2%; for `COc1ccc2nc(N/N=C(\C)c3ccccn3)cc(C)c2c1` it is -64.7% (active).
The figure for `CCCCCCCCNC(C)C(O)c1ccc(SC(C)C)cc1` (stereo not given) is -70.1% (active); for `CC(=O)N1N=C(c2cccc(Nc3ccncc3)c2)CC1c1ccc2c(c1)OCO2` (stereo not given) it is 90.3%.

The values above are taken from PubChem BioAssay (NCI).
